HP1b chromo inh: HP1-beta chromodomain-methylated histone interaction inhibition; P83916; AlphaScreen HP1-beta / biotin-H3K9me3 peptide binding; Potency, µM (titrated, usually from 114 µM), actives largely listed as inhibitors; actives 0.56% (n = 390,000); AID 540317; further: nearly all actives have a fitted effect of over 70% in size
Target sequence (P83916 whole entry, looked up): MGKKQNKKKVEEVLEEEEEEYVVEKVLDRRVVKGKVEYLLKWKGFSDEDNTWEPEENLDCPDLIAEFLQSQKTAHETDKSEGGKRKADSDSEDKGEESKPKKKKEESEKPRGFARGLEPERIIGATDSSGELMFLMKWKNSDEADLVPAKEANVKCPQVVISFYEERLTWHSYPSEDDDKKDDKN
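Compound inhibition of the preformed complex between 50 nM HP1-beta and 50 nM biotinylated H3K9me3 peptide was read by AlphaScreen. Buffer was PBS pH 7.4 with 0.01% Tween-20. Incubations ran 30 min at room temperature, with 10 ug/mL donor/acceptor beads.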
G9a block: inhibitors of human histone lysine methyltransferase G9a. Potency, µM (highest dose often 102 µM), most hits filed as inhibitors. AID 504332. G9a H3K9 monomethylation, AlphaScreen, 2 h. actives 8.8% (n = 350,000); further: nearly all actives have a fitted effect of over 75% in size
Target sequence (Q96KQ7 913-1193 limits assumed): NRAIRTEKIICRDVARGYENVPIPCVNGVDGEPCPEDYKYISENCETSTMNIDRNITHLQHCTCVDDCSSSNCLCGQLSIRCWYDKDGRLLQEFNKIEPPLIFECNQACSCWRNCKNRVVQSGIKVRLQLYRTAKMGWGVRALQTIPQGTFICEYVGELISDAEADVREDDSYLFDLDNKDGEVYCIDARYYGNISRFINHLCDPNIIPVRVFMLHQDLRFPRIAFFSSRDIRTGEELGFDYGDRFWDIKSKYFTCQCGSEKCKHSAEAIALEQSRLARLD
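Readings reflect AlphaScreen signal from monomethyl-H3K9 antibody detection. HMT at 20 nM; substrate b-H3K9 500 nM; cofactor SAM 20 uM; 2 h RT reaction; compounds tested as titrations in qHTS with 15 min preincubation.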
BAZ2B inh: inhibitors of human BAZ2B bromodomain | AID 504333 | Q9UIF8 | actives 4.4% (n = 360,000) | Potency, µM (top dose mostly 114 µM), actives largely listed as inhibitors | AlphaScreen BAZ2B-H3K14Ac peptide displacement; further: nearly all actives have a fitted effect of over 60% in size
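Inhibition is scored as reduced AlphaScreen emission. The BAZ2B/b-H3(5-23)K14Ac complex (50 nM each) in PBS pH 7.4, 0.01% Tween-20 meets compound (up to 110 uM) for 30 min at RT before bead addition.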
PLK1 PBD inh: PLK1 (human) polo-box domain binding inhibition; Potency, µM, most hits filed as inhibitors; P53350; actives 2.8% (n = 360,000); Plk1 PBD binding of FITC phosphopeptide, fluorescence polarization; further: series mostly up to about 57 µM; nearly all actives have a fitted effect of over 65% in size
12-LOX inh: blocks human arachidonate 12S-lipoxygenase | purified 12hLO, xylenol orange hydroperoxide absorbance | actives 1.1% (n = 580,000) | Potency, µM (top dose mostly 108 µM), usual class: inhibitors | AID 1671190 | P18054
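Purified human 12hLO at 150 nM in 25 mM Hepes, 0.01% Triton X-100, pH 7.0, preincubated 15 min at room temperature with compound. Reaction started with 40 uM arachidonic acid, 30 min at room temperature. Hydroperoxide measured by Fe-xylenol orange, 573/405 nm absorbance ratio.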
JMJD2A Tudor inh: JMJD2A Tudor domain (human) inhibition; AlphaScreen JMJD2A-Tudor / H3K4me3 peptide binding; Potency, µM (titrated, usually from 114 µM), usual class: inhibitors; actives 4.4% (n = 390,000); AID 504339; further: nearly all actives have a fitted effect of over 50% in size
Of the large screens only hits and unclear results are named; the others gave an inactive call. Sampled rows, rich in hits. Any-hit rate of the full collection: about 9%. The call rests on the fitted dose curve; in most records, active means well fitted curve in the direction sought with a large enough effect; inconclusive means small, poorly fitted or top-dose-only effect, or another doubt; inactive means no such curve, though single readings can be large; an effect the other way counts as inactive or inconclusive.

COc1cc2c(cc1NC(=O)COC(=O)C1CC(=O)N(Cc3ccco3)C1)oc1ccccc12 (stereo not given)	G9a block inconclusive
O=C1[C@H]2CCC=C[C@H]2[C@H](c2cccc(Br)c2)N1Cc1ccccc1	PLK1 PBD inh 21µM, JMJD2A Tudor inh inconclusive (no result: BAZ2B inh, 12-LOX inh)
CNC(=O)c1ccc(/C=C/C(=O)C(C#N)c2ccccn2)cc1 (stereo not given)	none (no result: HP1b chromo inh, G9a block, BAZ2B inh, PLK1 PBD inh, JMJD2A Tudor inh)
Cc1[nH]c2ccccc2c1/C=N/Nc1ccc(F)cc1F	G9a block 32µM, BAZ2B inh 45µM (no result: HP1b chromo inh, PLK1 PBD inh, 12-LOX inh, JMJD2A Tudor inh)
COc1ccc(-c2csc3ncnc(N4CCN(c5ccccc5OC)CC4)c23)cc1	HP1b chromo inh inconclusive, G9a block 45µM, JMJD2A Tudor inh inconclusive
O=C(Nc1cccc2ccccc12)C(=O)C1C(=O)Nc2ccccc21 (stereo not given)	BAZ2B inh inconclusive (no result: G9a block)
COc1ccc(NC(=O)CN2CCN(CC(=O)Nc3ccccc3Cl)CC2)c(OC)c1	G9a block 44.7µM
O=C(Cn1cnc2c(NCc3ccccc3)ncnc21)N1CCN(c2ccccn2)CC1	none (no result: G9a block, BAZ2B inh)
Cc1cc2c(c(/C=C/C(=O)c3ccccc3)c1)OC1(C=C2)Oc2ccccc2C(=O)N1C (stereo not given)	G9a block 50µM, BAZ2B inh inconclusive, 12-LOX inh inconclusive
CCCC(=O)NNc1cc(=O)c2c(=O)n(C)c(=O)n(C)c2[nH]1	12-LOX inh 16µM, JMJD2A Tudor inh inconclusive
N#CC1=C(S)N(c2ccccc2)C(c2ccc(-c3ccccc3Cl)o2)NC1=O (stereo not given)	HP1b chromo inh inconclusive, G9a block inconclusive, BAZ2B inh inconclusive, PLK1 PBD inh 19µM, 12-LOX inh inconclusive, JMJD2A Tudor inh inconclusive
CCS(=O)(=O)N1CC2(CN(Cc3ccc4c(c3)OCO4)[C@@H](CO)c3[nH]c4cc(OC)ccc4c32)C1	12-LOX inh 14µM (no result: HP1b chromo inh, G9a block, BAZ2B inh, PLK1 PBD inh, JMJD2A Tudor inh)
CCN1CCN(C(=O)c2ccc(Sc3ccccc3Cl)c([N+](=O)[O-])c2)CC1	G9a block 32µM, JMJD2A Tudor inh inconclusive
Cc1cc(C(=O)N/N=C/c2cn(C)nc2C)c2ccccc2n1	none
Cc1c(C(=O)O)c(O)cc2c1C(=O)c1c(O)c([C@H]3O[C@H](CO)[C@@H](O)[C@H](O)[C@H]3O)c(O)c(O)c1C2=O	G9a block 7.1µM (no result: HP1b chromo inh, BAZ2B inh, PLK1 PBD inh, 12-LOX inh, JMJD2A Tudor inh)
N#Cc1c(NC(=O)CSc2nc(N)cc(=O)[nH]2)sc2c1CCCCCC2	G9a block 45µM
CCOc1ccc(C(=O)Nc2cccc(C(=O)O)c2)cc1Cl	none
O=c1[nH]c(-c2ccccc2)cnc1-c1ccccc1	none (no result: G9a block, BAZ2B inh)
CC(/C=C/c1ccccc1)=N\NC(=O)c1cc(C)[nH]n1	none
CC(/C=N/NC(=O)CN1CCN(Cc2ccc(Cl)cc2)CC1)=C\c1ccco1	G9a block inconclusive, BAZ2B inh inconclusive, 12-LOX inh inconclusive
CC(/C=N/N1CCN(Cc2ccccc2)CC1)=C\c1ccccc1	HP1b chromo inh inconclusive, G9a block 28µM, BAZ2B inh 50µM, JMJD2A Tudor inh 45µM
CCCCOC(=O)C1=C(C)Nc2ncnn2C1c1ccc(OC)c(OC)c1 (stereo not given)	G9a block 50µM, BAZ2B inh inconclusive
COc1ccccc1N=Cc1c(C)[nH]n(-c2ccc(C)cc2C)c1=O	HP1b chromo inh inconclusive, G9a block 50.1µM, JMJD2A Tudor inh inconclusive
Cc1ccc(Cl)cc1N1CCN(C(=O)c2cc3c(=O)oc4ccccc4c3s2)CC1	12-LOX inh inconclusive (no result: PLK1 PBD inh)
Cc1ccc(-n2c(Cc3cccn3C)nnc2SCC(=O)NCc2ccc3c(c2)OCO3)cc1	G9a block inconclusive, BAZ2B inh 50µM, JMJD2A Tudor inh inconclusive
CSc1ncccc1C(=O)OCC(=O)Nc1cccc(S(=O)(=O)N2CCOCC2)c1	none (no result: G9a block, BAZ2B inh)
CCCC(=O)NC(c1ccc(C(C)C)cc1)c1ccc2cccnc2c1O (stereo not given)	none
CCN(Cc1ccccc1)c1ccc(/C=N/NS(=O)(=O)c2cccc([N+](=O)[O-])c2)cc1	HP1b chromo inh inconclusive, G9a block 10µM, BAZ2B inh inconclusive, PLK1 PBD inh inconclusive, 12-LOX inh inconclusive, JMJD2A Tudor inh inconclusive
CCOc1ccc(NC(=O)CN(C)C(=O)CSCc2c(C)noc2C)cc1OCC	G9a block inconclusive
COCCOC(=O)c1c(C)nc(SCC(=O)Nc2ccc(OC)cc2)c(C#N)c1-c1ccco1	G9a block 45µM
O=C(c1ccc2n[nH]nc2c1)N1C[C@H](CO)C[C@H](CN2CCOCC2)C1	none (no result: HP1b chromo inh, G9a block, BAZ2B inh, PLK1 PBD inh, JMJD2A Tudor inh)
Oc1cccc(NC(=S)Nc2ccccc2)c1	G9a block 50µM
COc1ccc(-c2nc(CS(=O)CC(=O)NCCC3=CCCCC3)c(C)o2)cc1 (stereo not given)	G9a block 79.4µM
Cc1ccc(C)c(NC(=O)Cn2nnc(C(=O)NCc3ccccc3Cl)c2N)c1	none (no result: PLK1 PBD inh)
COCCCNc1nc2c(c(=O)[nH]c(=O)n2C)n1Cc1ccccc1	none (no result: HP1b chromo inh, G9a block, BAZ2B inh, PLK1 PBD inh, JMJD2A Tudor inh)
O=c1[nH]ccn1C1CCN(Cc2ccsc2)CC1	none (no result: HP1b chromo inh, G9a block, BAZ2B inh, PLK1 PBD inh, JMJD2A Tudor inh)
Cc1cccc(NC(=O)Nc2cccs2)c1C	G9a block 1µM (no result: PLK1 PBD inh)
CCOC(=O)c1[nH]c2ccc(C(=O)OC)cc2c1C(=O)OCC	none
Cc1ccccc1C(=O)N1CCc2c([nH]c3ccccc23)C1C(F)(F)F (stereo not given)	HP1b chromo inh inconclusive, G9a block inconclusive, BAZ2B inh inconclusive
O=C(C1COc2ccccc2O1)N1CCCC1 (stereo not given)	none
COc1ccc(/C=C/C(=O)Nc2cc(S(=O)(=O)N3CCCCC3)ccc2N2CCCCC2)cc1OC	none
C=CCNC(=S)N/N=C/c1cn(-c2ccccc2)nc1-c1ccc(OC)cc1	12-LOX inh 39.8µM
Cc1ccc(CNC(=O)C2CCC(=O)N(CC3CCCCC3)C2)o1 (stereo not given)	G9a block 45µM, 12-LOX inh inconclusive
CCCN1CCC(NC(=O)Cc2ccc(C)cc2)CC1	none (no result: G9a block)
CCOC(=O)c1ccc(NC(=S)NCCc2ccccc2F)cc1	12-LOX inh 40µM
CC1CC(C)(C)NC(=S)N1CCC(=O)N1CCc2ccccc2C1 (stereo not given)	G9a block inconclusive, PLK1 PBD inh inconclusive, 12-LOX inh 40µM
CN(C)C(CNC(=O)c1cnc(Cl)c(Cl)c1)c1ccccc1 (stereo not given)	HP1b chromo inh inconclusive, G9a block inconclusive, BAZ2B inh 56µM, JMJD2A Tudor inh 20µM
CCOc1cccc(CNc2ccc(O)cc2)c1OCc1ccc(Cl)cc1	G9a block 14µM, 12-LOX inh inconclusive, JMJD2A Tudor inh 79µM
